Measurements: PubChem BioAssay AID686979 (National Center for Advancing Translational Sciences (NCATS), 2013)
Out of some 420,000 compounds screened, about 50,000 (12%) were called active. Another 26% or so got no clear call; they are omitted. This excerpt belongs to a sample that is enriched for actives. Unmarked numbers belong to inactive results. Calls follow the shape of the dose curve; as a rule, active = well fitted inhibition curve with a large enough effect; inconclusive = small, poorly fitted or top-dose-only effect; inactive = flat fitted curve, though single readings scatter.

Test: qHTS for Inhibitors of human tyrosyl-DNA phosphodiesterase 1 (TDP1): qHTS in cells in presence of CPT; also: nearly all actives have a fitted effect of over 55% in size
Conditions: chicken DT40 Tdp1-/-;hTDP1 cells + 20 nM CPT, ATP luminescence, 48 h; series mostly up to 46.2 µM; activity change, negative = growth inhibition: at the top concentration
Procedure, shortened: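 Chicken DT40 Tdp1-/- cells stably complemented with human TDP1 were seeded at 400 cells/well in medium containing 20 nM camptothecin, exposed to pin-transferred compounds, and grown at 37 °C for at least 48 hr. Viability was read as ATP luminescence.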
% is scaled to controls: 0 for no effect and ±100 for the full control effect; potency is read from the fitted curve at half-maximal effect.

| Compound | Potency | activity change, negative = growth inhibition |
| --- | --- | --- |
| COCCCNC(=O)Cc1ccc(-n2c(C)nc3cccnc32)cc1 |  | -15.6% |
| Cc1cc(OCC(=O)NC2CCN(C)CC2)ccc1[N+](=O)[O-] |  | -5.16% |
| CCn1cc(C(=O)NCC(=O)NC(C)(C)CO)c(=O)c2cc3c(cc21)OCO3 |  | 14.7% |
| CCCC(=O)C1CCN(Cc2ccccc2)CC1 |  | 24.3% |
| O=C(Nc1ccccc1C(=O)N1CCCCC1)c1ccco1 |  | -2.7% |
| CCOC(=O)C1=C(CN2CCc3ccccc32)NC(=O)NC1c1cccc([N+](=O)[O-])c1 (centres undefined) | 14.1 µM (active) |  |
| CCOCCOC(=O)C1=C(C)N(C)C(=O)NC1c1ccccc1F (centres undefined) |  | -20.7% |
| CN1CCC(N(C)C(=O)c2ccc(Cl)c(S(=O)(=O)Nc3ccc(Cl)cc3)c2)CC1 |  | -15% |
| COC(=O)c1c(C(=O)OC)c2n(c1C)CCS2 |  | 9.43% |
| COc1ccc(Cn2c(=O)c3oc4ccccc4c3n(CC(=O)Nc3ccc(F)cc3F)c2=O)cc1 |  | -12.6% |
| COc1ccccc1/C=C1\SC(=O)N(CCC(=O)N(C)C2CCS(=O)(=O)C2)C1=O (centres undefined) |  | -20.6% |
| Cc1cc(=O)n2nc(N3CCC(C(=O)Nc4c(F)c(F)c(F)c(F)c4F)CC3)sc2n1 |  | 5.78% |
| CCCCC(O)(CCCC)C(=O)NN(C(=O)CCl)c1ccccc1 | 14.6 µM (active) |  |
| c1csc(-c2nnc(COc3ncnc4sccc34)o2)c1 |  | -2.84% |
| CC1CCCCC1NC(=O)/C(C#N)=C/C=C/c1ccccc1[N+](=O)[O-] (centres undefined) | 10.3 µM (active) |  |
| CSc1ccccc1NC(=O)c1ccc2c(c1)CCN2S(C)(=O)=O |  | 0.0239% |
| Cc1nc2ccccc2n1CC(=O)N/N=C/c1cccs1 |  | 5.92% |
| O=C(CCS(=O)(=O)c1cc(Br)cc2c1N(C(=O)C1CC1)CC2)Nc1ccc(Br)cc1F |  | 12.1% |
| COC(=O)C1(C)NC(c2ccccc2OC)C2C(=O)N(c3ccccc3)C(=O)C21 (centres undefined) |  | -4.8% |
| O=C(Cc1ccc(NC(=O)C2CCCN(C(=O)C3CCCCC3)C2)cc1)Nc1cccc(C(=O)N2CCCCC2)c1 (centres undefined) | inactive |  |
| CC1CN(S(=O)(=O)c2cccc(C(F)(F)F)c2)CN1C(=O)N1CCOCC1 (centres undefined) |  | 15.4% |
| O=C(COC(=O)COc1ccccc1F)Nc1cccc(S(=O)(=O)N2CCCCC2)c1 |  | -15.3% |
| CCOC(=O)c1cc(S(=O)(=O)NCCc2ccc(OC)c(OC)c2)cn1C |  | 0.651% |

| Compound | Potency | activity change, negative = growth inhibition |
| --- | --- | --- |
| COc1ccc(CCNC(=O)c2ccc3c(c2)sc2nc(-c4ccc(C)cc4)cn23)cc1OC | 6.51 µM (active) |  |
| O=C(NCc1ccccc1)[C@H]1C[C@@H]1[C@H](NP(=O)(c1ccccc1)c1ccccc1)c1ccccc1 | 18.4 µM (active) |  |
| CC(C)n1c(SCC(=O)Nc2ccccc2N2CCCCC2)nc2c1c(=O)n(C)c(=O)n2C | 29.1 µM (active) |  |
| COc1cc(C(=O)N(Cc2ccc(C(C)C)cc2)C2CCS(=O)(=O)C2)cc(OC)c1OC (centres undefined) |  | -0.678% |
| NCCCNCCCCN(CCCN)/[N+]([O-])=N/O | 13.3 µM (active) |  |
| O=C(Nc1ccc(Br)c2cccnc12)c1ccc(Cn2cc([N+](=O)[O-])cn2)o1 | 16.4 µM (active) |  |
| Cc1ccc(OCCCC(=O)Nc2ccc(N3CCOCC3)cc2)cc1 |  | -17.8% |
| OC1CSc2nc3ccccc3n2C1 (centres undefined) |  | 8.44% |
| CCc1ccccc1NC1c2ccccc2C(=O)N1c1cccnc1 (centres undefined) |  | -23% |
| O=C(COc1cc(Cl)c(Cl)cc1Cl)NCCc1ccccn1 |  | 2.28% |
| O=C(CNC(=O)c1ccccc1Br)NNC(=O)c1cccs1 |  | -1.12% |
| CC(C)(C)C(=O)CSc1nc2ccccc2o1 |  | 10.3% |
| COC(=O)c1cc(CNC(=O)CC(C)c2ccccc2)ccc1OC (centres undefined) |  | 9.19% |
| COC(=O)/C=C(\Oc1ccccc1)C1(O)CCCCC1 |  | 14.8% |
| O=C(O)CSCC(=O)Nc1ccc(C(F)(F)F)cc1 |  | 17.9% |
| COc1ccccc1N1CCN(/N=C/c2ccc(O)cc2O)CC1 |  | -23.9% |
| Cc1ccc(S(=O)(=O)N2CCN(C(=O)c3cc(S(=O)(=O)N4CCOCC4)ccc3F)CC2)cc1 |  | -24.8% |
| O=C(c1cc(COc2cccc(C(F)(F)F)c2)on1)N1CCSCC1 |  | -23.1% |
| CCCCNC(=O)CSc1nnc(-c2ccco2)n1C |  | -3.19% |
| Cc1csc(-c2coc3cc(O[C@@H]4O[C@H](CO)[C@@H](O)[C@@H](O)[C@H]4O)ccc3c2=O)n1 |  | 8.48% [at 9.04 µM] |
| CCOc1cc(CN2CCCC(CO)(Cc3ccc(F)cc3F)C2)ccc1OC (centres undefined) |  | -24.9% |
| CCn1c(SCC(=O)Nc2nccs2)nnc1-c1ccco1 |  | 1.22% |
| CC(=O)N1c2ccc(S(=O)(=O)N(C)CC(=O)N(C)Cc3ccccc3)cc2CC1C (centres undefined) |  | -18.2% |

| Compound | Potency | activity change, negative = growth inhibition |
| --- | --- | --- |
| COc1cc(CCC(=O)N2CCN(c3ccccc3Cl)CC2)cc(OC)c1OC | 11.6 µM (active) |  |
| Cc1ccc(OCC(=O)NCCCNC(=O)c2cccnc2)cc1C |  | -10.9% |
| O=C(COC(=O)CCCN1C(=O)c2cccc3cccc(c23)C1=O)NC1CCS(=O)(=O)C1 (centres undefined) |  | 4.29% |
| Cc1cnc(NC(=O)Cn2cnc3c2c(=O)n(C)c(=O)n3C)s1 |  | 7.56% |
| CCOC(=O)NC(=O)C(=CNc1cccc(OC)c1)C(=O)NC(=O)OCC |  | 1.35% |
| CC(=O)Nc1cc(C(=O)N2CCc3c(Cl)cccc3C2)cc2ncn(CCc3ccccn3)c12 |  | -10.1% [at 9.04 µM] |
| CC(=O)c1c(C)[nH]c(C(=O)CN2C(=O)NC(C)(C)C2=O)c1C |  | -14.5% |
| CCCCN(CCCC)CCNC(=O)CN1C(=O)COc2ccc(S(=O)(=O)N3CCOCC3)cc21 |  | -27.9% |
| CCc1ccc(NC(=O)NC(C)c2ccc3c(c2)OCO3)cc1 (centres undefined) |  | -12.2% |
| COc1ccccc1N1CCN(C(=O)c2cc(=O)c3cc(C)cc(C)c3o2)CC1 | 0.0052 µM (active) |  |
| CCN(Cc1ccccc1)S(=O)(=O)c1cc(C(=O)O)ccc1OC |  | 2.08% |
| CCN(CC)c1ccc(/C=N/NC(=O)CNC(=O)c2cccnc2)cc1 |  | 31.8% |
| CCOCCCNC(=O)C(NC(=O)Cc1c[nH]c2ccccc12)c1ccc(OC)cc1 (centres undefined) |  | 2.87% |
| CCN1CCN(C(=O)c2cc3cc4ccc(OC)cc4nc3s2)CC1 |  | 28.6% |
| COc1ccccc1C(=O)N[C@@H]1c2ccccc2C2(CCN(C(=O)c3csnn3)CC2)[C@H]1OC |  | -8.07% [at 9.04 µM] |
| Cc1cc(NC(=O)COc2ccccc2C#N)no1 |  | -26.9% |
| CC(NC(=O)c1ccccc1SCC(=O)N1CCCC1)c1ccccc1 (centres undefined) |  | -7.91% |
| Cc1nc(Nc2ccccc2F)c2nnn(Cc3ccccc3Cl)c2n1 |  | -15.9% |
| CC(=O)c1cccc(OCc2cc(C(=O)NC(C)Cc3cccnc3)no2)c1 (centres undefined) | 16.4 µM (active) |  |
| CC(Cc1cccs1)NC(=O)NC1CCCCC1 (centres undefined) |  | -11.7% |
| COc1ccc(S(=O)(=O)N2CCN(CC(=O)N3CCNC3=O)CC2)cc1OC |  | -1.11% |
| CC[n+]1cc(C)ccc1/C=C/c1ccc(N(C)C)cc1 | 0.0291 µM (active) |  |
| Cc1ccc(NC(=O)CSc2nc(=O)n(CCN(C)C)c3c2CCCC3)c(C)c1 |  | 3.71% |
